Consider 38 compounds from PubChem BioAssay (NCI).

Each structure is given as a SMILES string. Compounds without any hit were thinned out: in the full panel of roughly 83,000, 20% have a hit.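 How to read the values: 0–100, growth inhibition (40 = 60% inhibited); 0, no net growth; -100 to 0, cell death (-40 = 40% of starting cells died; -100 = all dead).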 A number with no mark means an inactive call. Activity calls are given as the source filed them. The calls were made as follows: active = growth percent below 10; inactive = the rest.

The first experiment deals with CCRF-CEM leukemia. In words: NCI-60 one-dose screen, 48 h (100 = growth as untreated, 0 = no growth, -100 = all killed). Particulars: 10 µM unless noted.
For `Nc1nc(-c2cc3c(cc2Cl)NC(=O)/C3=C/c2ccc(Cl)cc2)cs1`, the growth was 19%.

As to `Cc1cccc(Cc2cnc(NC(=O)CCc3ccc(C)o3)s2)c1`, the growth was 5.94% (active).

Consider `CC(Cl)(CCl)CS(=O)(=O)c1ccc(Cl)cc1` (stereo unspecified), for which the growth is 109%.

In the case of `COc1ccc(Cl)cc1NC(=O)c1cc2c([nH]1)-c1nc(NC(=O)C(C)(C)C)sc1CC2`, the growth was 52%.

Regarding `CC(C)(c1ccc(OCC(O)CNCc2ccco2)cc1)c1ccc(OCC(O)CNCc2ccco2)cc1` (stereo unspecified), the growth was 72.9%.

As to `O=C1CCC(c2c(O)cc(O)c3c(=O)c(O)c(-c4ccc(O)c(O)c4)oc23)N1` (stereo unspecified), the growth was 103%.

In the case of `COc1ccc(Cn2cc3c(c2-c2cc(OC)c(OC)c(OC)c2)CCc2c(CO)noc2-3)cc1`, the growth was 19.6%.

For `CC(=O)Cc1cccnc1`, the growth is 88.5%.

In the case of `CC(/C=C/C=C(\C)[C@H](O)[C@H](C)C(=O)O[C@H]1C[C@H](C)C=C2C=C[C@@]3(C)O[C@@H](O)CC(=O)[C@]3(C)[C@H]21)=C\C=C\C(=O)O`, the growth is 8.62% (active).

Regarding `Nc1nc(-c2cc3c(cc2Cl)NC(=O)/C3=C/c2ccccc2)cs1`, the growth is 16.1%.

On to `C=CC(=O)NC(=O)Nc1ccccc1Cl`, for which the growth was 37.2%.

On to `CCOC(=O)c1noc2c1CCc1c-2cn(Cc2ccc(OC)cc2)c1-c1cc(OC)c(OC)c(OC)c1`, for which the growth is 15%.

Consider `C=C1C(=O)O[C@H]2[C@H]1CC/C(COC(=O)OC/C1=C/CC[C@@]3(C)O[C@H]3[C@H]3OC(=O)[C@@H](CN(C)C)[C@@H]3CC1)=C\CC[C@@]1(C)O[C@@H]21`, for which the growth was -13.3% (active).

On to `CC1CCC(C(C)C)C(NN)C1` (stereo unspecified), for which the growth is 89.5%.

In the case of `Cc1cc(SCc2ccc(Cl)cc2Cl)nc(SCc2ccc(Cl)cc2Cl)n1`, the growth is 108%.

Regarding `CCCC(C)(C)COC(=O)c1cccc(N)c1`, the growth was 88.5%.

With `O=C1C(Cl)=C(Nc2cccc3cc4ccccc4nc23)C(=O)c2ccccc21`, the growth is 64.8%.

Regarding `CN(C)CCCOc1c(Br)cc(/C=C/C(=O)N(C)CCc2cc(Br)c(OCCCN(C)C)c(Br)c2)cc1Br`, the growth is 4.13% (active).

`Nc1nccc(=S)[nH]1`: the growth was 113%.

With `C=C1C(=O)O[C@H]2[C@H]1CC/C(COC(=O)CCCC(=O)OC/C1=C/CC[C@@]3(C)O[C@H]3[C@H]3OC(=O)C(=C)[C@@H]3CC1)=C\CC[C@@]1(C)O[C@@H]21`, the growth is -11.7% (active).

Consider `O=C(NNC(=O)c1ccc([N+](=O)[O-])cc1)c1ccc([N+](=O)[O-])cc1`, for which the growth is 91.6%.

`COc1cc(C(=O)NNC(=O)c2ccccc2C(=O)O)cc(OC)c1OC`: the growth is 5.04% (active).

For the compound `O=S(c1ccccc1)c1ccc2nnnn2n1` (stereo unspecified), the growth is 44.9%.

Regarding `Cc1ncc(CO)c(C(=O)O)c1O`, the growth is 121%.

Regarding `CCOC(=O)c1noc2c1CCc1cn(Cc3cc(OC)cc(OC)c3)cc1-2`, the growth is 102%.

Turning to `CCCCCC/C=N/Nc1ccc([N+](=O)[O-])cn1`, the growth was 100%.

With `CC[C@@]1(O)C(=O)OCc2c1cc1n(c2=O)Cc2c-1nc1ccccc1c2/C=N/OC(C)(C)C`, the growth is 4.16% (active).

Turning to `CC(=O)Oc1ccc(C(OC(C)=O)OC(C)=O)cc1`, the growth was 94.5%.

Consider `C=C1C(=O)O[C@H]2[C@H]1CC/C(COC(=O)n1ccnc1C)=C\CC[C@@]1(C)O[C@@H]21`, for which the growth is 70.4%.

On to `C=C1C(=O)O[C@H]2[C@H]1CC/C(C(=O)NCCOCCOCC(=O)Nc1ccc(OC)c(C(N)=O)c1O)=C\CC[C@@]1(C)O[C@@H]21`, for which the growth is 64.6%.

Consider `Cc1cc(C)c(O)c(C(=O)CC(Br)C(=O)O)c1` (stereo unspecified), for which the growth is 65.2%.

`COc1ccc(-c2ccc(NC(=O)Nc3cccc(C(F)(F)F)c3)c(C)n2)cc1`: the growth is 42.9%.

As to `COc1ccc(Cn2cc(COc3ccc4c5ccnc(C)c5n(CCCc5ccccc5)c4c3)nn2)cc1`, the growth is 19.7%.

In the case of `O=S(=O)(O)c1ccc(F)cc1`, the growth was 90.6%.

For the compound `Cc1nccc2c3ccc(OCc4cn(Cc5ccc(Br)cc5)nn4)cc3n(CCCc3ccccc3)c12`, the growth is 83.1%.

In the case of `Cl[C@@H]1CCO[C@H](c2cc3ccccc3c3ccccc23)C1`, the growth is 85.9%.

With `Nc1ncnc2c1c(C(F)(F)F)cn2[C@@H]1O[C@H](CO)[C@@H](O)[C@H]1O`, the growth was 5.79% (active).

With `C#C[C@@]1(O)[C@@H](CO)O[C@@H](n2cc(Br)c3c(Cl)ccnc32)[C@@H]1O`, the growth was 12.8%.

For the next experiment, the system named is MOLT-4 leukemia. The experiment is described as above. To be noted: 10 µM unless noted.
As for `Nc1nc(-c2cc3c(cc2Cl)NC(=O)/C3=C/c2ccc(Cl)cc2)cs1`, the growth is 15.5%.

As for `Cc1cccc(Cc2cnc(NC(=O)CCc3ccc(C)o3)s2)c1`, the growth is 8.52% (active).

In the case of `CC(Cl)(CCl)CS(=O)(=O)c1ccc(Cl)cc1` (stereo unspecified), the growth is 101%.

On to `COc1ccc(Cl)cc1NC(=O)c1cc2c([nH]1)-c1nc(NC(=O)C(C)(C)C)sc1CC2`, for which the growth is 58.6%.

Regarding `CC(C)(c1ccc(OCC(O)CNCc2ccco2)cc1)c1ccc(OCC(O)CNCc2ccco2)cc1` (stereo unspecified), the growth was 67.1%.

On to `O=C1CCC(c2c(O)cc(O)c3c(=O)c(O)c(-c4ccc(O)c(O)c4)oc23)N1` (stereo unspecified), for which the growth is 92.2%.

Regarding `COc1ccc(Cn2cc3c(c2-c2cc(OC)c(OC)c(OC)c2)CCc2c(CO)noc2-3)cc1`, the growth was 16.6%.

With `CC(=O)Cc1cccnc1`, the growth was 93.7%.

For the compound `CC(/C=C/C=C(\C)[C@H](O)[C@H](C)C(=O)O[C@H]1C[C@H](C)C=C2C=C[C@@]3(C)O[C@@H](O)CC(=O)[C@]3(C)[C@H]21)=C\C=C\C(=O)O`, the growth was 1.42% (active).

As to `Nc1nc(-c2cc3c(cc2Cl)NC(=O)/C3=C/c2ccccc2)cs1`, the growth was 21.8%.

As to `C=CC(=O)NC(=O)Nc1ccccc1Cl`, the growth was 39.6%.

On to `CCOC(=O)c1noc2c1CCc1c-2cn(Cc2ccc(OC)cc2)c1-c1cc(OC)c(OC)c(OC)c1`, for which the growth was 18.5%.

Consider `C=C1C(=O)O[C@H]2[C@H]1CC/C(COC(=O)OC/C1=C/CC[C@@]3(C)O[C@H]3[C@H]3OC(=O)[C@@H](CN(C)C)[C@@H]3CC1)=C\CC[C@@]1(C)O[C@@H]21`, for which the growth was -30.9% (active).

For `CC1CCC(C(C)C)C(NN)C1` (stereo unspecified), the growth was 65.9%.

As to `Cc1cc(SCc2ccc(Cl)cc2Cl)nc(SCc2ccc(Cl)cc2Cl)n1`, the growth was 104%.

Consider `CCCC(C)(C)COC(=O)c1cccc(N)c1`, for which the growth was 56%.

Consider `O=C1C(Cl)=C(Nc2cccc3cc4ccccc4nc23)C(=O)c2ccccc21`, for which the growth is 25.9%.

For the compound `CN(C)CCCOc1c(Br)cc(/C=C/C(=O)N(C)CCc2cc(Br)c(OCCCN(C)C)c(Br)c2)cc1Br`, the growth was -1.09% (active).

As to `Nc1nccc(=S)[nH]1`, the growth was 92.8%.

Regarding `C=C1C(=O)O[C@H]2[C@H]1CC/C(COC(=O)CCCC(=O)OC/C1=C/CC[C@@]3(C)O[C@H]3[C@H]3OC(=O)C(=C)[C@@H]3CC1)=C\CC[C@@]1(C)O[C@@H]21`, the growth was -19.1% (active).

`O=C(NNC(=O)c1ccc([N+](=O)[O-])cc1)c1ccc([N+](=O)[O-])cc1`: the growth is 100%.

As for `COc1cc(C(=O)NNC(=O)c2ccccc2C(=O)O)cc(OC)c1OC`, the growth was -5.79% (active).

Take `O=S(c1ccccc1)c1ccc2nnnn2n1` (stereo unspecified): the growth is 83.8%.

In the case of `Cc1ncc(CO)c(C(=O)O)c1O`, the growth is 82.5%.

Turning to `CCOC(=O)c1noc2c1CCc1cn(Cc3cc(OC)cc(OC)c3)cc1-2`, the growth is 79.5%.

As for `CCCCCC/C=N/Nc1ccc([N+](=O)[O-])cn1`, the growth is 103%.

Take `CC[C@@]1(O)C(=O)OCc2c1cc1n(c2=O)Cc2c-1nc1ccccc1c2/C=N/OC(C)(C)C`: the growth was -10.6% (active).

On to `CC(=O)Oc1ccc(C(OC(C)=O)OC(C)=O)cc1`, for which the growth was 91.1%.

As to `C=C1C(=O)O[C@H]2[C@H]1CC/C(COC(=O)n1ccnc1C)=C\CC[C@@]1(C)O[C@@H]21`, the growth was 79.8%.

As to `C=C1C(=O)O[C@H]2[C@H]1CC/C(C(=O)NCCOCCOCC(=O)Nc1ccc(OC)c(C(N)=O)c1O)=C\CC[C@@]1(C)O[C@@H]21`, the growth was 66.2%.

Take `Cc1cc(C)c(O)c(C(=O)CC(Br)C(=O)O)c1` (stereo unspecified): the growth was 88.5%.

For `COc1ccc(-c2ccc(NC(=O)Nc3cccc(C(F)(F)F)c3)c(C)n2)cc1`, the growth is 33.7%.

Turning to `COc1ccc(Cn2cc(COc3ccc4c5ccnc(C)c5n(CCCc5ccccc5)c4c3)nn2)cc1`, the growth is 38.4%.

As to `O=S(=O)(O)c1ccc(F)cc1`, the growth was 98.5%.

Take `Cc1nccc2c3ccc(OCc4cn(Cc5ccc(Br)cc5)nn4)cc3n(CCCc3ccccc3)c12`: the growth is 90.8%.

For the compound `Cl[C@@H]1CCO[C@H](c2cc3ccccc3c3ccccc23)C1`, the growth was 98%.

For the compound `Nc1ncnc2c1c(C(F)(F)F)cn2[C@@H]1O[C@H](CO)[C@@H](O)[C@H]1O`, the growth is 0.0629% (active).

As to `C#C[C@@]1(O)[C@@H](CO)O[C@@H](n2cc(Br)c3c(Cl)ccnc32)[C@@H]1O`, the growth is 1.9% (active).
